The full data set covers some 8,800 targets. This sample favours those with a hit. About 0.5% of all pairs of compound and target were hits.
Key:
Test in all cases: log2 fold change, soluble protein after heating vs DMSO (PISA); higher = thermal stabilisation; K562 lysate, 10 uM; active = over 0.2 and 3.5 SD of the protein, either way, in both replicates (recomputed)
[1] = compound: C1=CC=C(C=C1)[C@H](COC2=CC3=C(C=C2)NC(=O)N3)NC(=O)C4=CC=CN(C4=O)CC5=CC(=C(C=C5)F)F
How it was run: (§1)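 Dounce homogenisation of K562 pellets in PBS pH 7.4 with 1 mM MgCl2 produced a crude extract, used at 1 mg/mL protein. Exposure to 10 μM compound lasted 30 min, and aliquots were then heated for 3 min across 48°C-58°C, pooled and brought to 0.5% NP-40 at 4°C. The supernatant after 21,000xg for 90 min was quantified by TMTpro 16plex LC-MS/MS with channel sums equalised. Duplicate values are given as log-two fold change in thermal stability relative to solvent controls.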

[2] = compound: CC1=C(SC2=C1C(=N[C@H](C3=NN=C(N32)C)CC(=O)N)C4=CC=C(C=C4)Cl)C
How it was run: as §1

[3] = compound: CC1=C2C(=CC=C1)N=C(N(C2=O)C3=CC=CC=C3C)CN4C=NC5=C(N=CN=C54)N
How it was run: as §1

[4] = compound: Cc1sc2c(c1C)C(c1ccc(Cl)cc1)=N[C@@H](CC(=O)OC(C)(C)C)c1nnc(C)n1-2
How it was run: as §1

[5] = compound: c1ccc([C@@H]2C[C@H]2NC2CCNCC2)cc1
How it was run: as §1

Measured: log2 fold change

PRKDC (UniProt P78527)
inactive: [1] -0.073 | [2] -0.123 | [3] -0.064 | [4] 0.028 | [5] -0.048

PTPN1 (UniProt P18031)
UniProt P18031, sequence (P18031 whole entry, looked up): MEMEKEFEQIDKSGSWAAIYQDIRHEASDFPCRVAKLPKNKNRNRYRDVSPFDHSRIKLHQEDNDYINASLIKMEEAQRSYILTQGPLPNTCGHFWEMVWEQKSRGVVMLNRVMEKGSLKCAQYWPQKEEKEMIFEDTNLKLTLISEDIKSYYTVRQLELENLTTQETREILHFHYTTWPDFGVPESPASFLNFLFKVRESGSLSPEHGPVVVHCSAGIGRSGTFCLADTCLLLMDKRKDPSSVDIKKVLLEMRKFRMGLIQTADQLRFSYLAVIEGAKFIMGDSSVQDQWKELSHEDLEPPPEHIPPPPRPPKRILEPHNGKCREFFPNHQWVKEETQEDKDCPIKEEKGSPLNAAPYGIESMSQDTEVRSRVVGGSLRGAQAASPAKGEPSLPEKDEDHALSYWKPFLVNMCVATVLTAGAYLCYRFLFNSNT
inactive: [1] -0.006 | [2] 0.008 | [3] 0.01 | [4] -0.026 | [5] 0.005

PI4KB (UniProt Q9UBF8)
UniProt Q9UBF8, sequence (Q9UBF8 whole entry, looked up): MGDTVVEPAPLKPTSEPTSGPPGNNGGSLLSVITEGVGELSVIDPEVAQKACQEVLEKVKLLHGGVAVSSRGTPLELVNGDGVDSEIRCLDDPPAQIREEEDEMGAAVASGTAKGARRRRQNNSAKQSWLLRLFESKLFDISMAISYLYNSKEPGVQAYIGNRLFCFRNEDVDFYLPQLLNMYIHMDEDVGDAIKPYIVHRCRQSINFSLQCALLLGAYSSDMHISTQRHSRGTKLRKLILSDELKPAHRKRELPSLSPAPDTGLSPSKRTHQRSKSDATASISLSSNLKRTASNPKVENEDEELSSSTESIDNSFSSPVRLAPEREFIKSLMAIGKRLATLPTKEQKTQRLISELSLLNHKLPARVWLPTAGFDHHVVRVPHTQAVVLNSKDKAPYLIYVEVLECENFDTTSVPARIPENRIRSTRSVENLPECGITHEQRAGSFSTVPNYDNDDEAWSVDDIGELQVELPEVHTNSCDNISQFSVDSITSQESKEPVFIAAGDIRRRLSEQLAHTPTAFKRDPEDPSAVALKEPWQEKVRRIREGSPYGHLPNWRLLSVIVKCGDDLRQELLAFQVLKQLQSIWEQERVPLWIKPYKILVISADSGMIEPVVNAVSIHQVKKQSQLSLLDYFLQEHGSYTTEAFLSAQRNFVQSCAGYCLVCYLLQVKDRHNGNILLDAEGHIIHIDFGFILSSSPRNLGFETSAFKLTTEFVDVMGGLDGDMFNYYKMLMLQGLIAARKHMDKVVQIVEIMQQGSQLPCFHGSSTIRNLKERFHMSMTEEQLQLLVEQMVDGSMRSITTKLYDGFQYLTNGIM
inactive: [1] 0.022 | [2] -0.006 | [3] -0.019 | [4] -0.005 | [5] 0.002

PFKP (UniProt Q01813)
UniProt Q01813, sequence (Q01813 whole entry, looked up): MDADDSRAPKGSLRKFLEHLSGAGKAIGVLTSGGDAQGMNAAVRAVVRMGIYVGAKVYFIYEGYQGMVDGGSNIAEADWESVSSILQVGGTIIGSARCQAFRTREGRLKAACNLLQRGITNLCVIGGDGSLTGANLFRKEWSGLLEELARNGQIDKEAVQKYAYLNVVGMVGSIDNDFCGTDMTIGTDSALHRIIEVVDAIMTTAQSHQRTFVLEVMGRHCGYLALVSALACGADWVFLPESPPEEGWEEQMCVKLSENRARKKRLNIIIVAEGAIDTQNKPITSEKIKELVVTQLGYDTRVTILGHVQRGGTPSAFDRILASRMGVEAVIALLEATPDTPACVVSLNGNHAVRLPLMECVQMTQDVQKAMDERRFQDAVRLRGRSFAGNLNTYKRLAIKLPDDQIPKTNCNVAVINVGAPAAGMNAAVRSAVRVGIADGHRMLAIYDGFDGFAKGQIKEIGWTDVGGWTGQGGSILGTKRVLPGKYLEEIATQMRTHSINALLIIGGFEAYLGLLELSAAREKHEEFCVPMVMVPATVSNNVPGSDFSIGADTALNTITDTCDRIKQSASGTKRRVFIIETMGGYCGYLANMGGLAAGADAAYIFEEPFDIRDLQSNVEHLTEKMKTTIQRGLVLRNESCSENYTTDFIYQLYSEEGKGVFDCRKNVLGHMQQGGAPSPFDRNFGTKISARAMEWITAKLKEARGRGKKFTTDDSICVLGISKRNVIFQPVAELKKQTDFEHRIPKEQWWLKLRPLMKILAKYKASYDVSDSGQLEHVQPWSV
inactive: [1] -0.005 | [2] 0.02 | [3] 0.043 | [4] -0.031 | [5] 0.027

POLB (UniProt P06746)
inactive: [1] -0.02 | [2] -0.005 | [3] 0.028 | [4] 0.041 | [5] 0.021

PRKCA (UniProt P17252)
inactive: [1] 0.01 | [2] -0.012 | [3] -0.061 | [4] 0.021 | [5] 0.089

PTMA isoform 2 (UniProt P06454)
UniProt P06454, sequence (P06454 whole entry, looked up): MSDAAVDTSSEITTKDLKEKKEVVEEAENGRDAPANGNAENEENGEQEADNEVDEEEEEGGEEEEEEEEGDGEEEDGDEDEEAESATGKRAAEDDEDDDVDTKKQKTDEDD
inactive: [1] 0.098 | [2] -0.016

PPP1R12B isoform 6 (UniProt O60237)
UniProt O60237, sequence (O60237 whole entry, looked up): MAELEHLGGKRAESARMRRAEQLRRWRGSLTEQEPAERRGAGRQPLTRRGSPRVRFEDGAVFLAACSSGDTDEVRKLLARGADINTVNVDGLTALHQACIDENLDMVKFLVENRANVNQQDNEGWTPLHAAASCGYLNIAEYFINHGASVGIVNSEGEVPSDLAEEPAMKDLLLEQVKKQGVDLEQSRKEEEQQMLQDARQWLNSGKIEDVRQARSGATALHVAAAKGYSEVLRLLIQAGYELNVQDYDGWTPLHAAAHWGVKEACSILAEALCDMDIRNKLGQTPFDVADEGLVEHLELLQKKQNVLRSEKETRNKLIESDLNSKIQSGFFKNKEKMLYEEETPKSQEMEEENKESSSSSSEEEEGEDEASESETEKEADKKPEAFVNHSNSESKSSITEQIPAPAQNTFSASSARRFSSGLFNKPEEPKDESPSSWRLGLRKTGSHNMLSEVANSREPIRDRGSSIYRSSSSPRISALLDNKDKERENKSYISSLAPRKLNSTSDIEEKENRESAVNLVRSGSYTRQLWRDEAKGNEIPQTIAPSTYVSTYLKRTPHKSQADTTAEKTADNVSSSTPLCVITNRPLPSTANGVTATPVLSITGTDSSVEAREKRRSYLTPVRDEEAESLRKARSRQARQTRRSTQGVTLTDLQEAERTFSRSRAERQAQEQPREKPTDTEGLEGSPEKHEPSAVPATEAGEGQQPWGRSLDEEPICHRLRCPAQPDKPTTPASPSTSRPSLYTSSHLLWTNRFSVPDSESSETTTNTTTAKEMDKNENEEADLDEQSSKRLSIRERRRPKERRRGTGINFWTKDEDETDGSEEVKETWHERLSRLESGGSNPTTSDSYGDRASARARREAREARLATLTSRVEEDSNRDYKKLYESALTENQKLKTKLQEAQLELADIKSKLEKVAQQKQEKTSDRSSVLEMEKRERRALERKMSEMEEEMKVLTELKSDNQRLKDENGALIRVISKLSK
inactive: [1] 0.043 | [2] 0.033 | [3] 0.088 | [4] -0.145

PUS3 (UniProt Q9BZE2)
UniProt Q9BZE2, sequence (Q9BZE2 whole entry, looked up): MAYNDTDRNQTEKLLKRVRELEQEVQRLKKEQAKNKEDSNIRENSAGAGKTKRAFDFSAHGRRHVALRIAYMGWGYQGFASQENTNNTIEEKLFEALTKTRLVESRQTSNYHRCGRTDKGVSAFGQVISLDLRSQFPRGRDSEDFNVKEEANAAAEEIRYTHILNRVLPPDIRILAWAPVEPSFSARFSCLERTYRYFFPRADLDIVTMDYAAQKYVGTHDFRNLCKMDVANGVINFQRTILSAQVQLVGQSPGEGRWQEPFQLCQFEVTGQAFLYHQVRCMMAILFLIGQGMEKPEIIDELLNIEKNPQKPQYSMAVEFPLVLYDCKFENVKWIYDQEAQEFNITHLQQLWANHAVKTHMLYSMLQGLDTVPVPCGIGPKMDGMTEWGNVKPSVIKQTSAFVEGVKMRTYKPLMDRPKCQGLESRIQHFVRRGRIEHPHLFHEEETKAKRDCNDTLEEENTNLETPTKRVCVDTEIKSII
inactive: [1] -0.006 | [2] -0.089 | [3] -0.073 | [4] 0.082 | [5] 0.135

PRKCSH (UniProt P14314)
UniProt P14314, sequence (P14314 whole entry, looked up): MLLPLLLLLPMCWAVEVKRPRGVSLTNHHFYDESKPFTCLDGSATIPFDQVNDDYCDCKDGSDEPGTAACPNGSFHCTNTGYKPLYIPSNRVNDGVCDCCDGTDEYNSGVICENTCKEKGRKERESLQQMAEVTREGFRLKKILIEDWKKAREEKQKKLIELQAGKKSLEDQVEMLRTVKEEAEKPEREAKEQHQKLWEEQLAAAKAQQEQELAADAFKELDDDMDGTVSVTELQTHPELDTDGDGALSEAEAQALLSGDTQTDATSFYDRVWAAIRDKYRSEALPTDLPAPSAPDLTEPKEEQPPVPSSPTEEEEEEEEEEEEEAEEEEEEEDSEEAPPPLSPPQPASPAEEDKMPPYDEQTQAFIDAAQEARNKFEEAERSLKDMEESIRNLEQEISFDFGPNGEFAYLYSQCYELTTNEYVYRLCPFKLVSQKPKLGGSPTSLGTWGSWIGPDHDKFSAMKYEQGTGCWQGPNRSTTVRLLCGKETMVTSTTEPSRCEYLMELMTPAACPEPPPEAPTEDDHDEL
inactive: [1] 0 | [2] -0.002 | [3] -0.017 | [4] 0.041 | [5] 0.021
